Source: PubChem BioAssay
In the library only some 4.6% were active in any assay of this set; here they are far more common.
PfHsp90 yeast 2 – inhibits growth of yeast expressing Plasmodium falciparum Hsp90; actives 0.32% (n = 310,000); inhibition, % at 9.4 µM; S. cerevisiae expressing PfHsp90, BacTiter-Glo ATP, 48 h; yeast lacking PDR1 and PDR3 efflux regulators; AID 504621;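 active = every replicate shows inhibition above about 80%, whatever the replicate mean, limit read from the data; inconclusive = mean inhibition reaches the set limit but some replicate falls short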;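 also: 0% = DMSO neutral controls and 100% = 20 µM radicicol positive controls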
NLRP3 yeast inh – NALP3 inhibition in yeast | Yeast reconstituted NLRP3/ASC/caspase-1, beta-gal luminescence, 24 h | inhibition, % at 10 µM | actives 0.39% (n = 330,000) | AID 2825;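 active = inhibition of 50% or more; inactive = inhibition below 50%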;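 also: plate controls were induced DMSO wells for no effect and uninduced yeast grown without galactose for full effect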
tim23-1 inh – tim23-1 yeast growth inhibition. actives 1.3% (n = 330,000). AID 463212. inhibition, % at 20 µM. S. cerevisiae tim23-1 growth, BacTiter-Glo luminescence, 24 h;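 active = growth inhibition of the mutant yeast at or above 50%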;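 also: temperature-sensitive mutant grown at 25 °C; plate controls were DMSO-treated mutant yeast for no effect and medium wells lacking yeast for full effect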
TIM10 inh – growth inhibitors of TIM10 yeast strain; S. cerevisiae TIM10 strain growth, BacTiter-Glo luminescence, 24 h; inhibition, % at 10 µM; actives 1.4% (n = 330,000);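 active = inhibition of 40% or more at the single tested concentration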;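 also: wild-type TIM10 isogenic control strain grown at permissive 25 °C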
tim10-1 inh – inhibits growth of tim10-1 mutant yeast | actives 2.2% (n = 330,000) | AID 463190 | S. cerevisiae tim10-1 ts strain growth, BacTiter-Glo, 24 h | inhibition, % at 20 µM;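 active = inhibition of at least 40%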;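 also: mutant grown at 25 °C; 0% = DMSO wells with yeast and 100% = wells holding no yeast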
SKKanGAS inh – inhibitors of SKKanGAS S. pyogenes growth in kanamycin (SK-promoter or general growth effect) | BacTiter-Glo, 6 h | inhibition, % at 7.5 µM | actives 1.3% (n = 300,000) | AID 1662;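 active = mean replicate score, as percent of positive control median, at least 50; inconclusive = mean below 50 but one replicate at or above 50; inactive = mean and every replicate below 50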;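 also: strain carries kanamycin resistance gene driven by streptokinase promoter and grows in 40 µg/ml kanamycin; loss of luminescence reflects streptokinase promoter inhibition or plain growth inhibition; 0% = median of DMSO wells and 100% = positive control at its reference dose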
tim10-1 conf – confirmation of tim10-1 mutant yeast growth inhibitors. shares compounds with tim10-1 inh. S. cerevisiae tim10-1 ts strain growth, BacTiter-Glo, 24 h. inhibition, % at 20 µM. actives 56% (n = 7,400). AID 463213;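 active = inhibition of yeast growth at or above a set limit in either of two repeat tests at 20 µM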;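 also: tim10-1 mutant grown at permissive 25 °C to find synthetic lethal compounds; 0% = DMSO yeast wells and 100% = medium wells without yeast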
* marks the source's active call; other numbers are inactive results; ? = inconclusive; / = no result given.

SMILES | PfHsp90 yeast 2 | NLRP3 yeast inh | tim23-1 inh | TIM10 inh | tim10-1 inh | SKKanGAS inh | tim10-1 conf
Cc1[nH]n2c(=O)cc(C(C)C)nc2c1-c1ccccc1 | 8 | 5 | -3 | -3 | 7 | 9 | /
O=C(O)CCC(=O)Nc1ccc(N=Nc2ccccc2)cc1 | / | / | / | / | / | -2 | /
Cc1c(C)n(C)c2ccc(C(=O)Nc3cccc4ccccc34)cc12 | -19 | 25 | 38 | 24 | 43* | 2 | 32*
CC(=O)c1ccc(N2CCN(c3ncccn3)CC2)c([N+](=O)[O-])c1 | -9 | 23 | 25 | 13 | 19 | -1 | /
CCOc1ccccc1C=Nc1ccccc1C(=O)Nc1ccccc1 | 3 | 13 | 36 | 36 | 46* | 4 | 29
CCOc1ccccc1N1CCN(C(=O)CC(C)(C)C)CC1 | / | 18 | 21 | 15 | 23 | 13 | /
O=C(COC(=O)COc1ccccc1)Nc1ccc(S(=O)(=O)N2CCOCC2)cc1 | / | 4 | 15 | -1 | 3 | 7 | /
COc1cc(Nc2nc3ccccc3nc2NS(=O)(=O)c2ccc([N+](=O)[O-])cc2)cc(OC)c1OC | -8 | 9 | 38 | 22 | 46* | 24 | 35*
C=C(C)CNC(=S)NN=C1c2ccccc2-c2ccccc21 | / | 25 | 32 | 19 | 31 | 20 | /
COc1ccc(/C(C)=N/NC(=O)c2nnn(-c3nonc3N)c2CN(C)c2ccccc2)cc1 | 8 | 15 | 8 | 2 | 26 | -2 | /
OCCN1CCN(CCCN2c3ccccc3Sc3ccc(C(F)(F)F)cc32)CC1 | 11 | 35 | 6 | 20 | 42* | 8 | 30*
COc1ccc(/C=N/Nc2nc(N3CCCC3)nc(N3CCCC3)n2)cc1 | -8 | / | / | / | / | -5 | /
Cc1ccc(C)c(CSc2nnc(-c3ccccn3)n2N)c1 | 14 | 22 | 30 | 22 | 44* | 7 | 30
Cc1ccc(C(=O)Nc2nc(-c3ccccc3)c(-c3ccccc3)o2)cc1 | -37 | 0 | 31 | 25 | 40* | 113* | 18
Cc1ccc(-c2cc(-c3ccccc3)c3c(N)c(S(C)(=O)=O)sc3n2)cc1 | 0 | 11 | 24 | 34 | 49* | 10 | 43*
Cc1ccc(-n2c(=S)[nH]c3[nH]ncc3c2=O)cc1 | -17 | 34 | 5 | 8 | 3 | -15 | /
CCC(=O)NC(c1cccs1)c1cc(Cl)c2ccccc2c1O (configuration not stated) | -13 | 22 | 40 | 27 | 24 | / | /
COc1ccc2c(c1OC)C(=O)N1N=C(c3ccc(Cl)cc3)CC21 (configuration not stated) | -7 | 34 | 39 | 31 | 46* | -2 | 33*
O=C1c2cccc3cccc(c23)C(=O)N1c1nccs1 | / | -5 | -4 | 5 | 8 | 3 | /
Fc1ccccc1COc1ccc(-c2nnn(Cc3ccccc3F)n2)cc1 | -7 | 4 | 15 | 9 | 19 | 14 | /
Cn1c(=O)c2c(nc(Oc3ccc(-c4ccccc4)cc3)n2C)n(C)c1=O | -5 | 30 | 14 | 19 | 40* | 36 | 5
COc1cc(OC)c(C(=O)OCC(=O)NC2CCCCCCC2)cc1OC | -2 | 21 | 19 | -19 | -18 | / | /
COc1cccc(NC(=O)CN2C(=O)CSc3ccc(S(=O)(=O)N4CCCCC4)cc32)c1 | 9 | 3 | 10 | 9 | -5 | -3 | /
O=C1NC(=O)/C(=C/c2ccccc2OCc2ccccc2)S1 | 6 | 18 | 20 | 40 | 46* | 27 | 37*
O=C1NCCN(Cc2ccoc2)C1CC(=O)N(CCO)Cc1ccccc1 (configuration not stated) | 1 | -5 | 4 | 7 | -7 | -2 | /
SMILES | PfHsp90 yeast 2 | NLRP3 yeast inh | tim23-1 inh | TIM10 inh | tim10-1 inh | SKKanGAS inh | tim10-1 conf
COc1ccc(-c2csc(CCn3nc(C)cc3C)n2)cc1 | -17 | 4 | 27 | 25 | 41* | -1 | 35*
CN1CCN(S(=O)(=O)c2cccc(C(=O)Nc3cc(C(F)(F)F)ccc3N3CCCC3)c2)CC1 | / | 6 | 20 | 9 | 18 | 20 | /
O=[N+]([O-])c1cccc(-c2nn(-c3ccccc3)cc2CO)c1 | -10 | 16 | 42 | 0 | 40* | 1 | 41*
COCCn1c(SCC(=O)Nc2nc(C)c(Cl)cc2Cl)nc2ccccc21 | 6 | 20 | 7 | 10 | 42* | -4 | 13
Cn1c(=O)n(C)c2cc([N+](=O)[O-])c(N3CCN(C(=O)c4cccc(Cl)c4)CC3)cc21 | -1 | 13 | 27 | 26 | 41* | -5 | 22
COc1ccc(C(=O)Nc2cc(C(F)(F)F)ccc2-n2cncn2)cc1 | 0 | 14 | 11 | -16 | 25 | -6 | /
CCc1ccc(NC(=O)c2sc3nc4n(c(=O)c3c2C)CCC4)cc1 | 15 | 21 | 34 | -11 | 44* | -13 | 12
Cc1ccc(SCCN2CCC(C(C)(C)C)CCC2=O)cc1 (configuration not stated) | -2 | 7 | 38 | 21 | 45* | 8 | 30
c1coc(C2Nc3cccc4cccc(c34)N2)c1 | / | 12 | 45 | 38 | 41* | 9 | 35*
CCOC(=O)NNC(=O)NCCCCCCNC(=O)NNC(=O)OCC | 4 | 10 | 10 | 18 | 10 | 1 | /
CC(NC(=O)Nc1ccc([N+](=O)[O-])cc1)C(c1cccs1)N1CCCC1 (configuration not stated) | -28 | 16 | 13 | 22 | 19 | -1 | /
COc1ccc(/C=C/c2ccc(=O)n(Cc3ccccc3)n2)cc1 | -6 | 13 | 22 | 0 | 40* | 5 | -1
O=C1CCCN1C(=O)CSc1ccc2ccccc2n1 | -20 | 13 | 13 | -3 | 14 | / | /
O=C(CSc1ccc2nnc(CCNC(=O)c3ccc(F)cc3)n2n1)NCc1ccco1 | -8 | 9 | -8 | -4 | -15 | -9 | /
N#Cc1ncc(Cc2ccccc2)nc1C#N | 2 | 27 | 28 | 0 | 41* | 12 | 38*
CSCCC(=O)N1CCCC(CNC(=O)c2ccc(-c3ccccc3)cc2)C1 (configuration not stated) | -10 | 11 | 33 | 23 | 40* | -11 | 28
Cc1ccc2c(c1)c1c(n2CC(O)Cn2nc(C)c(Br)c2C)CCCC1 (configuration not stated) | -63 | -4 | 23 | 7 | 43* | 31 | 11
O=C(c1cn(-c2ccccc2)nc1-c1ccc(Cl)s1)N1CCOCC1 | -124 | 9 | 25 | 21 | 44* | -3 | 25
COC(=O)CN(c1nc(C)c(Br)c(OC)n1)S(=O)(=O)c1ccccc1 | -15 | 1 | 33 | 5 | 33 | 11 | /
O=C(Nc1ccccc1N1CCOCC1)c1ccc(Cl)nc1 | -10 | 36 | 1 | 4 | -8 | -6 | /
